From PubChem BioAssay (NCATS) come the findings set out here.

Molecules are shown by their SMILES. Results filed as inconclusive are left out. Unmarked numbers belong to inactive results. Calls of active or inactive are those of the source. Unless noted, the call rests on the fitted dose curve; in most records, active means well fitted curve in the direction sought with a large enough effect; inconclusive means small, poorly fitted or top-dose-only effect, or another doubt; inactive means no such curve, though single readings can be large; an effect the other way counts as inactive or inconclusive.

The target in assay [1] is Calcium and integrin-binding protein 1 (Homo sapiens) (UniProt Q99828). Nature of the assay: Primary qHTS for Identification of Calcium Integrin Binding Protein 1 (CIB1) Competitor (AID 1508620).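 Further: GST tagged CIB1 binding a fluorescein labelled alphaIIb integrin peptide tracer; top concentration of the series differs between compounds; on the % scale 0 is the no-effect control and ±100 the full control effect.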 In short, it runs like this: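 CIB1-GST (1 uM final) and compound incubated 15 min at room temperature before adding FITC-alphaIIb peptide tracer (100 nM final). Competition for binding read by fluorescence polarization (ex 480, em 540) after another 15 min at room temperature.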
In general terms: In qHTS, concentration-response curves come from the screen itself.

Assay [2] addresses Cytochrome P450 2C9 (Homo sapiens) (UniProt P11712). Briefly: Cytochrome P450 family 2 subfamily C member 9 (CYP2C9) small molecule antagonists: luciferase biochemical (cell-free) qHTS assay (AID 1645842; active means well fitted curve in the direction sought with a large enough effect in the repeat runs; an effect the other way counts as inactive or inconclusive; further: nearly all actives have a fitted effect of over 55% in size; further: potency means the concentration at half of the fitted maximal effect). The essentials: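 P450-Glo CYP2C9 system: proluciferin substrate with enzyme in mix containing 0.4% BSA, 10 min at room temperature, then NADPH regeneration solution added and incubated 1 h at 37C. Detection reagent stopped reaction; luminescence read after 20 min as RLU.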

The target in assay [3] is N-terminal Xaa-Pro-Lys N-methyltransferase 1 (Homo sapiens) (UniProt Q9BV86). Briefly: Confirmatory qHTS for Inhibitors of N-terminal methyltransferase 1 (NTMT1): MTaseGlo Assay (AID 1645874). Further: nearly all actives have a fitted effect of over 65% in size. Further: potency means the concentration at half of the fitted maximal effect. The essentials: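 SPKRIA peptide at 1 uM was methylated by 125 nM NTMT1 using 100 uM SAM over 30 min at room temperature, following a 15 min compound preincubation. Product SAH was detected luminescently.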

Assay [4] can be described thus: Primary qHTS for inhibitors of nuclear receptor binding SET domain protein 2 (NSD2) in an isogenic RCH-ACV NSD2 p.E1099K mutant (9B) (AID 1645876). Further: nearly all actives have a fitted effect of over 70% in size. Further: potency means the concentration at half of the fitted maximal effect. On activity change, negative = viability loss: on the % scale 0 is the no-effect control and ±100 the full control effect.
Assay [5] addresses Cytochrome P450 2D6 (Homo sapiens) (UniProt P10635). Nature of the assay: Cytochrome P450 family 2 subfamily D member 6 (CYP2D6) small molecule antagonists: luciferase biochemical (cell-free) qHTS assay (AID 1645840; active means well fitted curve in the direction sought with a large enough effect in the repeat runs; an effect the other way counts as inactive or inconclusive; further: potency means the concentration at half of the fitted maximal effect; nearly all actives have a fitted effect of over 55% in size). The essentials: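 P450-Glo CYP2D6 system: proluciferin substrate converted by enzyme to luciferin, read by luminescence proportional to activity. Enzyme-substrate mix with compound 10 min at room temperature, then NADPH regeneration 1 h before detection reagent.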

For assay [6], the target named is Cytochrome P450 3A4 (Homo sapiens) (UniProt P08684). Nature of the assay: Cytochrome P450 family 3 subfamily A member 4 (CYP3A4) small molecule antagonists: luciferase qHTS assay (AID 1645841; active means well fitted curve in the direction sought with a large enough effect in the repeat runs; an effect the other way counts as inactive or inconclusive; further: nearly all actives have a fitted effect of over 45% in size). In short, it runs like this:
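Luminescent CYP3A4 activity readout: compounds plus enzyme-substrate mix 10 min at room temperature, reaction started with NADPH regenerating system for 1 h, stopped with detection reagent, read after 20 min. Ketoconazole served as control.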

Chain of Calcium and integrin-binding protein 1 (Homo sapiens) (Q99828 whole entry, looked up): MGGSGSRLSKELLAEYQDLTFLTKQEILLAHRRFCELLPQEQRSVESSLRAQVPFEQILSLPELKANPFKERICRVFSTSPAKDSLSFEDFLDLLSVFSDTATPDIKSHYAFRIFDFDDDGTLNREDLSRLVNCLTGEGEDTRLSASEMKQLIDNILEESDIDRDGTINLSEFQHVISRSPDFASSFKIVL
Chain of Cytochrome P450 2C9 (Homo sapiens) (P11712 whole entry, looked up): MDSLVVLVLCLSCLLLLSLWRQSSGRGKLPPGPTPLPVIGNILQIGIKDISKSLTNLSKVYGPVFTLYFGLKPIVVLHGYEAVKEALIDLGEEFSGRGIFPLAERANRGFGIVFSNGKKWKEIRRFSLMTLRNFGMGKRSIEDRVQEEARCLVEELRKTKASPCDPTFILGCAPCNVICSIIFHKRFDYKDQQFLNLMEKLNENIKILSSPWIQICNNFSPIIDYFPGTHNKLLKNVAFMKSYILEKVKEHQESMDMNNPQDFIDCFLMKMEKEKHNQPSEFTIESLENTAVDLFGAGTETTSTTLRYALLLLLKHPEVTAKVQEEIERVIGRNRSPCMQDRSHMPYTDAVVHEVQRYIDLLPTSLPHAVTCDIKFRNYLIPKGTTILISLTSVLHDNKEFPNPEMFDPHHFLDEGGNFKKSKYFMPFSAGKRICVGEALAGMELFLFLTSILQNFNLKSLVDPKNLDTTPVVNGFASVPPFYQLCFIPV
Chain of N-terminal Xaa-Pro-Lys N-methyltransferase 1 (Homo sapiens) (Q9BV86 whole entry, looked up): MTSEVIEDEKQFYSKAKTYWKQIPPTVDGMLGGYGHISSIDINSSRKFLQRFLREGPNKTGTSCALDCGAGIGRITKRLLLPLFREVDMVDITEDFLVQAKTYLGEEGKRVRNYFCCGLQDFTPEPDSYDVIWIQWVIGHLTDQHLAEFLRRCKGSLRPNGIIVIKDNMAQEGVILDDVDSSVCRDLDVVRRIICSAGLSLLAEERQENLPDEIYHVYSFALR
Chain of Cytochrome P450 3A4 (Homo sapiens) (P08684 whole entry, looked up): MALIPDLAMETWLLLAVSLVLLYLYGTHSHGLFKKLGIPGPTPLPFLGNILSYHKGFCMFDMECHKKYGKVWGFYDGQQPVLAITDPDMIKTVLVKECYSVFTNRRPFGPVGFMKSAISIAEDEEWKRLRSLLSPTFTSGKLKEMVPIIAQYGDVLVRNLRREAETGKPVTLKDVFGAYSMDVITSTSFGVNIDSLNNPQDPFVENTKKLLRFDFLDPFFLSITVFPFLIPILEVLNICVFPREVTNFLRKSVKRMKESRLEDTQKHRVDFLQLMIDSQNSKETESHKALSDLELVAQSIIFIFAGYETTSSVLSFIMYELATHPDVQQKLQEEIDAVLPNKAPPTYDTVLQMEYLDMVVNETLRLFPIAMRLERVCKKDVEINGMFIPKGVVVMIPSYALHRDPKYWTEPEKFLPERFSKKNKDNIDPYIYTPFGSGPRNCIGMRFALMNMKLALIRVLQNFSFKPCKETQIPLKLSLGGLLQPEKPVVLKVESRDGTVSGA
Chain of Cytochrome P450 2D6 (Homo sapiens) (P10635 whole entry, looked up): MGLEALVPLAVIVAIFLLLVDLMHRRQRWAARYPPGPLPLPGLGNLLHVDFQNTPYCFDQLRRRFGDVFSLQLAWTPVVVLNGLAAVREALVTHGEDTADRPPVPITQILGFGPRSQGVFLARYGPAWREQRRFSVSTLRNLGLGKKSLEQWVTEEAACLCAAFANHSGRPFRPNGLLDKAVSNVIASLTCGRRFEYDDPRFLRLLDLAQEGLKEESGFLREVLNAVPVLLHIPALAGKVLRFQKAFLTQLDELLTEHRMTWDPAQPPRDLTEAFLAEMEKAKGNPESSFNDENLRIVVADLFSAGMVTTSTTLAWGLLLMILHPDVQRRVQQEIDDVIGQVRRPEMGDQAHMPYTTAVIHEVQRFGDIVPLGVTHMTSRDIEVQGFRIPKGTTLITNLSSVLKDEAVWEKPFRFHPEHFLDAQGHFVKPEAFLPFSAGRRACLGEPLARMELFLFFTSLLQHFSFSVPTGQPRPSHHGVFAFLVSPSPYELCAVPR

`COc1cc(O)c([C@@H](CC(=O)N2CC(C)CC(C)C2)c2ccc3c(c2)OCO3)c(OC)c1` (some centres undefined): the Potency result in assay [1] was “inactive”. In addition, the Potency in assay [2] was 1.34 µM (active).

Take `CN(C)C/C=C/C(=O)Nc1cc2c(Nc3ccc(F)c(Cl)c3)ncnc2cc1OC1CCOC1` (centres undefined): the Potency result in assay [1] is “inactive”. Also, the Potency was 15.1 µM (active) in assay [2], 20 µM (active) in assay [3] and 2.3 µM (active) in assay [4].

As to `CC(C)(C(=O)NCC(F)(F)C(F)(F)F)C(=O)NC1C(=O)Nc2ccccc2-c2ccccc21` (centres undefined), the Potency result in assay [1] is “inactive”. Besides, in assay [2], the Potency is 9.52 µM (active).

In the case of `CC[C@H](CO)Nc1nc(NCc2ccc(-c3ccccn3)cc2)c2ncn(C(C)C)c2n1`, the Potency result in assay [1] is “inactive”. Further, the Potency was 0.19 µM (active) in assay [2] and 0.459 µM (active) in assay [4].

Consider `C[C@@H]1CCN(C(=O)N2CCCC2)C[C@@H]1N(C)c1ncnc2[nH]ccc12`, for which the Potency result in assay [1] and in assay [2] was “inactive” in each case.

Turning to `COC(=O)N[C@@H](C)CNc1nccc(-c2cn(C(C)C)nc2-c2cc(Cl)cc(NS(C)(=O)=O)c2F)n1`, the Potency entry in assay [1], in assay [2] and in assay [4] was “inactive” throughout.

On to `Cc1cc(Nc2ccc(NC(=O)c3ccc(Nc4ccnc5ccccc45)cc3)cc2)nc(N)n1`, for which the Potency entry in assay [1] and in assay [2] was “inactive” throughout. The Potency in assay [4] is 1.83 µM (active).

On to `CN(C)C(=O)NC1CCC(CCN2CCN(c3cccc(Cl)c3Cl)CC2)CC1` (centres undefined), for which the Potency result in assay [1] is “inactive”. Besides, the Potency in assay [5] is 12 µM (active). In addition, in assay [4], the activity change, negative = viability loss is 3.61% [at 9.23 µM].

Regarding `C[C@H](C(=O)NC1CCCC1)N(C(=O)Cn1nnc(-c2ccc3c(c2)OCO3)n1)C1CCCCC1`, the Potency entry in assay [1] is “inactive”. Besides, in assay [2], the Potency is 2.68 µM (active).

Take `O=C(C(c1ccccc1)c1ccccc1)N1CCN(CC(O)COc2cccc3ncccc23)CC1` (centres undefined): the Potency result in assay [1] is “inactive”. Besides, the Potency in assay [2] was 12 µM (active).

Consider `O=C1CSc2ccccc2N1Cc1cccc(C(F)(F)F)c1`, for which the Potency entry in assay [1] and in assay [2] was “inactive” in each case.

`CCOC(=O)c1sc(NC(=O)[C@H](C(C)C)n2c(=O)[nH]c3ccccc3c2=O)nc1C`: the Potency result in assay [1] was “inactive”. The Potency in assay [2] was 4.77 µM (active).

For `CC(=O)N1CCN(C(=O)Cc2ccc(Nc3ncc(F)c(Nc4ccc(C(=O)Nc5ccccc5Cl)cc4)n3)cc2)CC1`, the Potency entry in assay [1] was “inactive”. The Potency in assay [2] is 0.477 µM (active); in assay [4] it was 1.63 µM (active).

Turning to `CCCCNc1ccc(-c2ccc(CN3CCOCC3)cn2)c(NC2CCC(O)CC2)c1` (centres undefined), the Potency entry in assay [1] and in assay [6] was “inactive” each time.

On to `O=S(=O)(c1ccccc1)c1cnc2c(N3CCNCC3)cccc2c1`, for which the Potency result in assay [1] is “inactive”. For the same compound, in assay [2], the Potency is 0.338 µM (active).

For `Cc1cc(C)c2c(N)c(C(=O)NCc3ccc(Cl)cc3)sc2n1`, the Potency entry in assay [1] and in assay [3] was “inactive” throughout. The Potency in assay [2] was 1.9 µM (active).

Consider `COc1ccc(CNC(=O)c2sc3nc(C)cc(C)c3c2N)cc1`, for which the Potency entry in assay [1] was “inactive”. The Potency in assay [2] was 3.79 µM (active).

As for `CC(C)(C)NC(=O)[C@@H](c1cccnc1)N(C(=O)c1ccco1)c1ccc(C(C)(C)C)cc1`, the Potency entry in assay [1] is “inactive”. Further, the Potency in assay [2] was 5.35 µM (active).

For `C[C@@H]([C@@H](O)c1ccc(O)cc1)N1CCC(O)(c2ccccc2)CC1`, the Potency entry in assay [1], in assay [2] and in assay [4] was “inactive” throughout.

In the case of `C=CC(=O)Nc1cc(Nc2ncc(Cl)c(-c3c[nH]c4ccccc34)n2)c(OC)cc1N(C)CCN(C)C`, the Potency result in assay [1] is “inactive”. Besides, in assay [2], the Potency was 9.52 µM (active).

Turning to `COc1cc(OC)cc(C(=O)Nc2ccc(Cl)c(-c3nc4ccc(N(C)C)cc4[nH]3)c2)c1`, the Potency result in assay [1] is “inactive”. Besides, the Potency in assay [2] was 1.69 µM (active).

Turning to `C#CCN(Cc1cc2c(=O)n(C)c(CN3CCN(C)CC3)nc2cc1Cl)c1ccc(C(=O)NCc2cccnc2)cc1`, the Potency entry in assay [1] and in assay [4] was “inactive” each time. Moreover, the Potency in assay [2] was 12 µM (active).

Turning to `C[C@H]1Oc2cc(cnc2N)-c2c(nn(C)c2C#N)CN(C)C(=O)c2ccc(F)cc21`, the Potency result in assay [1] is “inactive”. For the same compound, the Potency in assay [2] is 6.01 µM (active).

Regarding `CSc1ccc(C(=O)N[C@@H]2CCCC[C@@H]2NC(=O)CNC(=O)c2cc(C(F)(F)F)ccc2NC(=O)NC(C)C)cc1`, the Potency entry in assay [1] was “inactive”. In addition, in assay [2], the Potency is 3.01 µM (active).

As for `O=C(Nc1ccc(Cl)cc1F)c1ccccc1O`, the Potency entry in assay [1] is “inactive”. In assay [2], the Potency is 9.52 µM (active).

Regarding `Cc1cc(N2CCN([C@@H]3CN[C@H](C(=O)N4CCSC4)C3)CC2)n(-c2ccccc2)n1`, the Potency result in assay [1] and in assay [2] was “inactive” throughout.

For the compound `C[C@H](Oc1ccc(S(C)(=O)=O)cc1C(=O)N1CCN(c2ncc(C(F)(F)F)cc2F)CC1)C(F)(F)F`, the Potency result in assay [1] is “inactive”. Moreover, the Potency in assay [2] is 6.74 µM (active).

On to `O=C(NCC(O)CO)c1ccncc1Nc1ccc(I)cc1F` (centres undefined), for which the Potency entry in assay [1] is “inactive”. Besides, in assay [2], the Potency was 16.9 µM (active).

As for `Cc1nc2ccc(Oc3ccc(F)cc3)cc2c(=O)n1C[C@H]1CCCN(C(C)C)C1`, the Potency result in assay [1] and in assay [2] was “inactive” in each case.

`O=C(c1cc2c(cc1F)OC(c1ccc(F)cc1)(c1ccc(Cl)cc1Cl)O2)N1CCOCC1` (centres undefined): the Potency result in assay [1] is “inactive”. In addition, the Potency in assay [2] is 10.7 µM (active).

As to `O=c1[nH]ccc2cc(OC3CCNCC3)ccc12`, the Potency entry in assay [1] and in assay [2] was “inactive” in each case.

With `Cc1noc(=O)c2ccc(NC(=O)C(O)(CC(C)(C)c3cccc4c3OCC4)C(F)(F)F)cc12` (centres undefined), the Potency entry in assay [1] and in assay [2] was “inactive” each time.
